In paper PMC7862700, “An all-to-all approach to the identification of sequence-specific readers for epigenetic DNA modifications on cytosine” one finds binding signal data, which are given here for two sequences.

What all share (experiment): DAPPL (digital affinity profiling via proximity ligation, sequencing); 10 mM Tris-HCl pH 7.5, 50 mM NaCl, 1 mM DTT, 4% glycerol, room temperature, 30 min; GST-TFs on glutathione beads, 16-mer random dsDNA library, 0.1% formaldehyde crosslink after washing; high values mean tight binding
Assay [1] concerns the target HSF1 (Homo sapiens, UniProt Q00613 1-529). As to conditions: protein: recombinant; tags: N-terminal GST; chain copies: 3; dsDNA, one strand shown. In outline:
(§1)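 Human transcription factors were made in yeast as GST fusions, captured on glutathione beads and barcoded with DNA. With a tag-only sample included, the pool was incubated with 200 nmole of a random double-stranded 16-mer DNA library in Tris/NaCl/DTT/glycerol buffer at room temperature for 30 min, then crosslinked with 0.1% formaldehyde after washing, ligated by proximity, amplified and sequenced. For binding signal, each hexamer's read frequency for a factor is divided by its frequency for the tag-only sample.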

In assay [2] the target is ELF4 (Homo sapiens, UniProt Q99607 1-663). The conditions noted are these: protein: recombinant; tags: N-terminal GST; dsDNA, one strand shown. In outline: as §1
The target of assay [3] is T1, ELK4 (Homo sapiens, UniProt P28324-2 1-405).
T1 sequence: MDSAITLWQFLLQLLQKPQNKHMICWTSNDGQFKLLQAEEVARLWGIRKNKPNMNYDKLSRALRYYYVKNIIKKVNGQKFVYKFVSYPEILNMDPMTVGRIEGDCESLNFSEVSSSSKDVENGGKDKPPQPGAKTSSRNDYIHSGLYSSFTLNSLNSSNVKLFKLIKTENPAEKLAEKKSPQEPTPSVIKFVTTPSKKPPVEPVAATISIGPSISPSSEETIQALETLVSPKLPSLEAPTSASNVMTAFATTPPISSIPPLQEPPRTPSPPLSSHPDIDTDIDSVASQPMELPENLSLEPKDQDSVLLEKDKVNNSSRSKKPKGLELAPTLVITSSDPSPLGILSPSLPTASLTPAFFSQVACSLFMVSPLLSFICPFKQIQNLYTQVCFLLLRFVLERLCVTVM
The conditions noted are these: protein: recombinant; tags: N-terminal GST; dsDNA, one strand shown. The procedure, abridged:
as §1

In assay [4] the target is T2, ETV2 (Homo sapiens, UniProt O00321 1-342).
T2 sequence: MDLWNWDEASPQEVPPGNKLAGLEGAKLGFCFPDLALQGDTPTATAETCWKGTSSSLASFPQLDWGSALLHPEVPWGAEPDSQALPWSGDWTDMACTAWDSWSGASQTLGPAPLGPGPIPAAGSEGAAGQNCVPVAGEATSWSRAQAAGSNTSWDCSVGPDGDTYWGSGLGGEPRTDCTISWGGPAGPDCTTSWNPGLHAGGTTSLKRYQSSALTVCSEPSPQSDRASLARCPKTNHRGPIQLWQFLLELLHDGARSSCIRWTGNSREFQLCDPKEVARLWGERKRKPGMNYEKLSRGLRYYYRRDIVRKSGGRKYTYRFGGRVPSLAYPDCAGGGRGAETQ
The conditions noted are these: protein: recombinant; tags: N-terminal GST; dsDNA, one strand shown. In outline:
as §1

Assay [5] has as its target CRX (Homo sapiens, UniProt O43186 1-299). As to conditions: protein: recombinant; tags: N-terminal GST; dsDNA, one strand shown. The procedure, abridged:
as §1

Assay [6] addresses ETV1 (Homo sapiens, UniProt P50549 1-477). The conditions noted are these: protein: recombinant; tags: N-terminal GST; dsDNA, one strand shown. The procedure, abridged:
as §1

Assay [7] addresses T3, ELK1 (Homo sapiens, UniProt P19419 1-428).
T3 sequence: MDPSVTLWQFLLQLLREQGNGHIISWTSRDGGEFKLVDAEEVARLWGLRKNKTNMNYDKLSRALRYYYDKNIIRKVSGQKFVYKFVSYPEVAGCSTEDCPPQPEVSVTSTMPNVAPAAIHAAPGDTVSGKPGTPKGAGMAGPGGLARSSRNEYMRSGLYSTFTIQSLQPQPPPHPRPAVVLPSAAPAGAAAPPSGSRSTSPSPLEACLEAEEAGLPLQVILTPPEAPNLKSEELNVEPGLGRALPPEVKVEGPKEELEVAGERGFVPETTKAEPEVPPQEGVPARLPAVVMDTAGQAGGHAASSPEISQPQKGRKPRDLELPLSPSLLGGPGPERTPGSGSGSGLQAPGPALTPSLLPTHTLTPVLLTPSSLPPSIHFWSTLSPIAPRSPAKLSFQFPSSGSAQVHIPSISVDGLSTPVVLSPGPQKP
The conditions noted are these: protein: recombinant; tags: N-terminal GST; dsDNA, one strand shown. In outline: as §1

Assay [8] addresses T4, GABPA (Homo sapiens, UniProt Q06546 1-454).
T4 sequence: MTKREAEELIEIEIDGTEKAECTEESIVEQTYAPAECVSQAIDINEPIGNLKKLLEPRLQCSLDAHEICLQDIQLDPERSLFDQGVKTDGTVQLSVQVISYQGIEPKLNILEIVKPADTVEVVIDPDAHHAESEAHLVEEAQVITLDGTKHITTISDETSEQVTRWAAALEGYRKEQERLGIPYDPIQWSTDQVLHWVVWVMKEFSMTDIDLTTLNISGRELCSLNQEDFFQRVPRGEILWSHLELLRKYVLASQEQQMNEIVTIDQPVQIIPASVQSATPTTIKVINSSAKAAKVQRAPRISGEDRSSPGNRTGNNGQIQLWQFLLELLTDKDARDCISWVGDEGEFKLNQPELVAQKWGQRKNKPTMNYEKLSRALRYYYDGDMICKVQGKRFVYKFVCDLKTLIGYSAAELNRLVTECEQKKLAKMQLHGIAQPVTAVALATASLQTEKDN
As to conditions: protein: recombinant; tags: N-terminal GST; dsDNA, one strand shown. The procedure, abridged: as §1

Assay [9] addresses ELF1 (Homo sapiens, UniProt P32519 1-619). The conditions noted are these: protein: recombinant; tags: N-terminal GST; dsDNA, one strand shown. The procedure, abridged: as §1
The target in assay [10] is T5, ETV3L (Homo sapiens, UniProt Q6ZN32 1-361).
T5 sequence: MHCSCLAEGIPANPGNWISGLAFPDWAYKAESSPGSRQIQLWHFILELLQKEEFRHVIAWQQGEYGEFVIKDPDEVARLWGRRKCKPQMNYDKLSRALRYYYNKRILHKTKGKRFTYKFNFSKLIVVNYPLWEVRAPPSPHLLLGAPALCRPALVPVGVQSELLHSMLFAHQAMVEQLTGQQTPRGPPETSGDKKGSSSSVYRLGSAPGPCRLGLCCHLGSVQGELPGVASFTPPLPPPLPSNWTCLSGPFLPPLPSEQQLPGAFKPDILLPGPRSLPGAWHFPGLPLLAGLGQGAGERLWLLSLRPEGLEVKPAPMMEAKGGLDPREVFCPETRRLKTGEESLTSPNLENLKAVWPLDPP
The conditions noted are these: protein: recombinant; tags: N-terminal GST; dsDNA, one strand shown. In outline: as §1

The target of assay [11] is T6, SPDEF (Homo sapiens, UniProt O95238 1-335).
T6 sequence: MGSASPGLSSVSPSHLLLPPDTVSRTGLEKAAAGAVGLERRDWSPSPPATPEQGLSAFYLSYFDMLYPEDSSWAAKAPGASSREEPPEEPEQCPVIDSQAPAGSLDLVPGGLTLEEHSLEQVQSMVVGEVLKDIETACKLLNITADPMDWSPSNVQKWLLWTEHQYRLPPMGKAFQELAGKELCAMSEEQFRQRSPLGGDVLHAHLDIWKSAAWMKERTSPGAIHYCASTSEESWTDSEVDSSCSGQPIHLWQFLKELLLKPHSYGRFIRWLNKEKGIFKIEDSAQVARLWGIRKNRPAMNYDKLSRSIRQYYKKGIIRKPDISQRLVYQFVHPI
As to conditions: protein: recombinant; tags: N-terminal GST; dsDNA, one strand shown. In outline: as §1

For assay [12], the target named is T7, ETV3 (Homo sapiens, UniProt P41162-2 1-143).
T7 sequence: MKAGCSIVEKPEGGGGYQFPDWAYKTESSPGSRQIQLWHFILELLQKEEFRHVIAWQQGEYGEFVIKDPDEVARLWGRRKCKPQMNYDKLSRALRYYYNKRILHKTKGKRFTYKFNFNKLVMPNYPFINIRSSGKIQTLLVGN
The conditions noted are these: protein: recombinant; tags: N-terminal GST; dsDNA, one strand shown. The procedure, abridged:
as §1

For assay [13], the target named is ETV6 (Homo sapiens, UniProt P41212 1-452). The conditions noted are these: protein: recombinant; tags: N-terminal GST; dsDNA, one strand shown. In outline:
as §1

Chain of ETV1 (P50549 whole entry): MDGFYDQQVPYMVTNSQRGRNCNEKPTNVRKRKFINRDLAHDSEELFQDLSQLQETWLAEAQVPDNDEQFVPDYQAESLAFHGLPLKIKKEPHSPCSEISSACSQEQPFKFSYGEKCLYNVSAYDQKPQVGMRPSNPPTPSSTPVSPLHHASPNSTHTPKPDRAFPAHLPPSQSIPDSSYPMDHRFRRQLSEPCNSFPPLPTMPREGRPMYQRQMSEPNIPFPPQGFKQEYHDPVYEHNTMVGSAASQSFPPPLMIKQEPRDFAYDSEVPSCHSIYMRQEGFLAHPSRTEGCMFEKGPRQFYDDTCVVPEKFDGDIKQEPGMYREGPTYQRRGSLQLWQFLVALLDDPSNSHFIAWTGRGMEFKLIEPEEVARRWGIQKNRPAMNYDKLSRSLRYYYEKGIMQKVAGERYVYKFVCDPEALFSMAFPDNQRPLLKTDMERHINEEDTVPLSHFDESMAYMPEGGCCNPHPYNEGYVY
Chain of CRX (O43186 whole entry): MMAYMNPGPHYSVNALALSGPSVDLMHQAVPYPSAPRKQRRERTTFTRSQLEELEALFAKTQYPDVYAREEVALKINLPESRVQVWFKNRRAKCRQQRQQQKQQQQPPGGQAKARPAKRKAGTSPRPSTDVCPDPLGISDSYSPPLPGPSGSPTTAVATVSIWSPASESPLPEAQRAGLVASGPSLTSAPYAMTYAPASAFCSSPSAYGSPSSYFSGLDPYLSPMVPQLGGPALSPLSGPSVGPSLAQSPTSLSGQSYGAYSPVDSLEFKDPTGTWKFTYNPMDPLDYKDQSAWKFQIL
Chain of HSF1 (Q00613 whole entry, the tested form may be a part): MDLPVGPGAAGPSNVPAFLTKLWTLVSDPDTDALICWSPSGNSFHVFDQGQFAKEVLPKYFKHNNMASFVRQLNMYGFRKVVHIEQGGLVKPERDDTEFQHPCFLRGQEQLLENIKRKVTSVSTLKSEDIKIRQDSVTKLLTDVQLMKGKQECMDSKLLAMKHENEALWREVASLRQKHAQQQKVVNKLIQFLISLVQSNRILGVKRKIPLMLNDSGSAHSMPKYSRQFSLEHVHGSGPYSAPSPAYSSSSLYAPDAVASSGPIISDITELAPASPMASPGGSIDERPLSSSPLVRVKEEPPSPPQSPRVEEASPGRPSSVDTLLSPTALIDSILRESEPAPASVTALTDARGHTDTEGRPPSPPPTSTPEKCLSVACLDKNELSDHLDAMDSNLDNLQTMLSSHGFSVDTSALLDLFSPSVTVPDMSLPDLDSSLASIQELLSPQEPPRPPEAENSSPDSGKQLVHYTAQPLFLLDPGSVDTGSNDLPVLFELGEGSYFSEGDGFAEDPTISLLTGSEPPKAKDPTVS
Chain of ELF4 (Q99607 whole entry): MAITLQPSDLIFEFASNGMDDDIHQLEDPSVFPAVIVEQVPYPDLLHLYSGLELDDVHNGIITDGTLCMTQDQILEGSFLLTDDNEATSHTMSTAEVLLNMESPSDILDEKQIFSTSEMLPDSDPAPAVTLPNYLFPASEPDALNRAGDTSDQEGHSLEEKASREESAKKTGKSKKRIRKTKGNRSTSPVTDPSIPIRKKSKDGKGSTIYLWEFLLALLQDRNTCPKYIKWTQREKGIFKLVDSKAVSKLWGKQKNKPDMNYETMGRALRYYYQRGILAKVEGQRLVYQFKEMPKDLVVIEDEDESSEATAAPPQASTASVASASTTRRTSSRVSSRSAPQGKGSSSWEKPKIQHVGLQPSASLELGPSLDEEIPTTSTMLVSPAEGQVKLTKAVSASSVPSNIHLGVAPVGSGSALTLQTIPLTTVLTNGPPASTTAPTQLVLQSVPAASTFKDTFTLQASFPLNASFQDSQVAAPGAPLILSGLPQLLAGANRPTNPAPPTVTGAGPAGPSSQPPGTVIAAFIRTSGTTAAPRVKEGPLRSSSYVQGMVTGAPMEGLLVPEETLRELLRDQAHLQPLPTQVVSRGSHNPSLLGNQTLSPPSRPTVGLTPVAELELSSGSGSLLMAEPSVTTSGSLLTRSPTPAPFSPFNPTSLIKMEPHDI
Chain of ETV6 (P41212 whole entry): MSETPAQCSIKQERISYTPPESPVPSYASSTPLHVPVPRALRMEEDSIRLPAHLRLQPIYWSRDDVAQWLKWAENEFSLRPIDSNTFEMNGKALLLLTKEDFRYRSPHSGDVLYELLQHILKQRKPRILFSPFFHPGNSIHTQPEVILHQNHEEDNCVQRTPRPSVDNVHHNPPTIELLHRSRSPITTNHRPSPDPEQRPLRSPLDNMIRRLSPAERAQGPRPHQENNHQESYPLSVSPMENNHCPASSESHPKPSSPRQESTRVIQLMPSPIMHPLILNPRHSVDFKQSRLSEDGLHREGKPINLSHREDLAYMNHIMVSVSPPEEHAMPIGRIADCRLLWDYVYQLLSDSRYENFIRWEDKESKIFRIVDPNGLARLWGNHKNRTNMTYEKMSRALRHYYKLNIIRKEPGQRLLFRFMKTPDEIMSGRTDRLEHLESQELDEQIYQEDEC
Chain of ELF1 (P32519 whole entry): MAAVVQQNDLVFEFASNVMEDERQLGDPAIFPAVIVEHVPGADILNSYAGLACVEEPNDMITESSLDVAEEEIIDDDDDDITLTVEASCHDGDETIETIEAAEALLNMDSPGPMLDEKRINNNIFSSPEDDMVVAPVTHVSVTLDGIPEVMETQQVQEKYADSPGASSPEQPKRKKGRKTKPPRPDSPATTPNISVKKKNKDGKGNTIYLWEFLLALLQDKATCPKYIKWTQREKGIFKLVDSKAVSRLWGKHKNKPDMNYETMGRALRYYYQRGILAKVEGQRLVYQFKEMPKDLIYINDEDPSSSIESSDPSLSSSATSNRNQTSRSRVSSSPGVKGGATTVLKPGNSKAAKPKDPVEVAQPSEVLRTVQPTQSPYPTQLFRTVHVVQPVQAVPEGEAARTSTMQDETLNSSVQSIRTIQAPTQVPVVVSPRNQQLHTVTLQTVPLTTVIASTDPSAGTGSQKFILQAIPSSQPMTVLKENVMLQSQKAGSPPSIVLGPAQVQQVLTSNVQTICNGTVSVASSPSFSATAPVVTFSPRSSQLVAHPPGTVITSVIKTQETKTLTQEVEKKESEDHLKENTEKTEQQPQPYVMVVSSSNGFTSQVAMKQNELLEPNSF

AGGGTT: the binding signal in [1] was 1.02 fold enrichment (6-mer frequency, TF over GST control); in [2], 1.03 fold enrichment (6-mer frequency, TF over GST control); in assay [3], 1.14 fold enrichment (6-mer frequency, TF over GST control); in assay [4] it was 1.03 fold enrichment (6-mer frequency, TF over GST control); in assay [5], 1.06 fold enrichment (6-mer frequency, TF over GST control); in assay [6], 1.01 fold enrichment (6-mer frequency, TF over GST control).

GCGATC: the binding signal in assay [7] is 1.08 fold enrichment (6-mer frequency, TF over GST control); in [8], 1.01 fold enrichment (6-mer frequency, TF over GST control); in [9], 1.06 fold enrichment (6-mer frequency, TF over GST control); in assay [1], 1.02 fold enrichment (6-mer frequency, TF over GST control); in [3], 1.13 fold enrichment (6-mer frequency, TF over GST control); in assay [5], 1.03 fold enrichment (6-mer frequency, TF over GST control). For the same sequence, the binding signal in assay [6] was 1.03 fold enrichment (6-mer frequency, TF over GST control); in assay [10], 1.03 fold enrichment (6-mer frequency, TF over GST control); in assay [11], 1.04 fold enrichment (6-mer frequency, TF over GST control); in [12], 1 fold enrichment (6-mer frequency, TF over GST control); in [13], 1 fold enrichment (6-mer frequency, TF over GST control).
